# Laboratory results: PubChem BioAssay (NCI)
# About 83,000 compounds went through this panel and 20% of them were active in at least one assay; those are over-represented in the sample as a whole.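 Single-dose data. Exposure time 48 hours. Values below 10 considered active.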 Values without a mark were called inactive. Activity calls are given as the source filed them.
# Experiments:
# Assay in all cases: NCI-60 one-dose screen, 48 h (100 = growth as untreated, 0 = no growth, -100 = all killed)
# Settings in all cases: 10 µM
# NCI-H23 lung = tested on: NCI-H23 lung
# NCI-H226 lung = tested on: NCI-H226 lung
# HOP-62 NSCLC = tested on: HOP-62 NSCLC
# NCI-H460 lung = tested on: NCI-H460 lung
# HOP-92 NSCLC = tested on: HOP-92 NSCLC
# NCI-H522 lung = tested on: NCI-H522 lung
# A549/ATCC NSCLC = tested on: A549/ATCC NSCLC
# 786-0 renal = tested on: 786-0 renal
# COLO 205 colon = tested on: COLO 205 colon
Structure (SMILES),growth (NCI-H23 lung),growth (NCI-H226 lung),growth (HOP-62 NSCLC),growth (NCI-H460 lung),growth (HOP-92 NSCLC),growth (NCI-H522 lung),growth (A549/ATCC NSCLC),growth (786-0 renal),growth (COLO 205 colon)
Cc1ccc(N=Nc2ccccc2)cc1,95.1%,108%,90.5%,105%,90.9%,84.2%,87.8%,89.6%,–
CCCCN(CCCC)C(=O)[C@H](CC)[C@@H]1CC[C@@H](C)[C@@H]([C@H](C)[C@@H](O)[C@@H](C)C(=O)[C@H](CC)C2O[C@]3(C=CC(=O)[C@]4(CC[C@@](C)([C@H]5CC[C@](O)(CC)[C@H](C)O5)O4)O3)[C@H](C)C[C@@H]2C)O1 (some centres undefined),25.8%,15.3%,42.1%,19.7%,-6.89% (active),13.2%,30.3%,47.7%,–
CC(C)C1=C(O)C2=C(C(=O)C1=O)[C@@]1(C)CCCC(C)(C)[C@@H]1CC2,65.8%,83.5%,70.6%,37.6%,53.6%,86.9%,62.1%,78.7%,92.7%
O=C(CN1CCN(C(=O)c2ccccc2)CC1)Nc1ccccc1SCc1ccccc1,79%,81.5%,89.6%,96.8%,71.4%,50.9%,83.4%,79.3%,–
CN(C)CCOc1cccc(NC2=C(Cl)C(=O)C(Nc3cccc(OCCN(C)C)c3)=C(Cl)C2=O)c1,-59.5% (active),-74.6% (active),-82.9% (active),55.4%,-70.1% (active),-91.3% (active),57.9%,-86.4% (active),–
Nc1c(Br)cc(Br)c2c1[nH]c(=O)c1ccccc12,67%,19.5%,22.4%,29.1%,82.8%,87.4%,58.7%,74.3%,–
Cc1nn(-c2ccccc2)c2nc(Cl)c(C=O)c(-c3ccccc3)c12,80.6%,93.3%,115%,94%,65.7%,106%,78.3%,94.5%,121%
Cc1n[nH]c(C)c1N=Nc1cccc2c1C(=O)c1ccccc1C2=O,84.7%,87.4%,96.9%,96.5%,92.6%,86.7%,105%,101%,104%
CC(C)C[C@H](NC(=O)Cn1cccc(CNC(=O)c2ccccc2)c1=O)B(O)O,23.7%,-66% (active),5.64% (active),27.8%,-11.3% (active),-9.79% (active),43.9%,29.5%,30.6%
Cc1ccc(NCCN(C)CC(C)O)c2c(=O)c3ccccc3sc12 (centres undefined),57.4%,66.1%,48%,15.6%,32.4%,44.4%,21.6%,40.5%,–
O=S(=O)(O)c1ccc(Cl)cc1,96%,97.3%,95.2%,103%,117%,94.6%,97%,111%,–
CCN(CC)CC(=O)N(CC)c1ccc(C)c(Cl)c1,103%,99.8%,91%,104%,90.1%,83.8%,86.3%,98.4%,101%
Nc1ncnc2c1ncn2C1(CO)OCC(O)C(O)C1O (centres undefined),96.8%,107%,91.4%,107%,113%,82.4%,96.7%,101%,–
O=C(/C=C/c1cccc(B(O)O)c1)c1cccc(B(O)O)c1,-0.41% (active),-59.2% (active),-34.7% (active),23.3%,69.6%,-9.1% (active),34.2%,-88.6% (active),-90.8% (active)
Cc1cc(CCNC=O)c(C)c2c1sc1ccccc12,86.6%,77.2%,86.2%,104%,91.2%,101%,82.9%,106%,124%
Cc1cc(=O)n2nnc3cc(C(F)(F)F)ccc3n12,101%,115%,117%,114%,93.9%,97.4%,105%,104%,108%
Oc1cccc(-c2nc3sccn3c2-c2ccncn2)c1,92.1%,94.4%,103%,97.8%,82.6%,98.9%,100%,95.7%,32.1%
O=S(=O)(Oc1ccc(-c2ccc3sccc3c2)cc1)c1ccc(F)cc1,87.6%,94.5%,111%,103%,105%,87.7%,94%,96.3%,111%
COc1cc(-c2nn(-c3ccc(NC(=O)NCCNS(=O)(=O)c4ccc(F)cc4)cc3)cc2-c2ccncc2)ccc1Cl,12.7%,36.2%,29.7%,0.926% (active),-6.87% (active),-10.4% (active),15.7%,-8.2% (active),-63.5% (active)
COC1OC(COS(=O)OC)C(O)C(O)C1OS(=O)OC (centres undefined),101%,95.7%,104%,101%,108%,98.5%,103%,106%,110%
CC(=O)Nc1ccc2c(c1)C(=O)c1cccc(C(=O)O)c1-2,104%,95.5%,98.9%,98.1%,96.6%,108%,97.6%,105%,114%
Cc1cc(=O)n2nnc3cc(Cl)c(Cl)cc3n12,95.6%,112%,111%,113%,101%,53.9%,104%,108%,-63.7% (active)
COc1cc(C(=O)n2nc(-c3cc(OC)c(OC)c(OC)c3)nc2N)cc(OC)c1OC,92.9%,98.7%,85.8%,103%,82%,82.1%,98.5%,96.6%,99.4%
COc1cc(NC(=O)C2=C(N3CCOCC3)/C(=C/c3ccc(Cl)cc3)CC2)cc(OC)c1OC,94.6%,86.1%,102%,99.6%,65.3%,29.2%,40.8%,93.2%,98.5%
OCCn1cccn1,93.1%,99.9%,104%,102%,101%,101%,111%,109%,125%
N#CC1=C(N)Oc2cc(N)ccc2C1c1cccnc1 (centres undefined),92.1%,101%,92.7%,97.5%,111%,75%,100%,90.7%,113%
CC(C1=C(CN(C(=O)Cc2cn(-c3ccccc3)nc2-c2ccc(Cl)cc2)C(C)C)Cc2ccccc21)c1ccccn1 (centres undefined),55.3%,69.9%,92.7%,53.1%,62.2%,44.2%,61%,68.2%,66.7%
COc1ccc(/C=c2\sc3n(c2=O)C(c2cc(OC)c(OC)c(OC)c2)C=C(c2ccc(OC)c(OC)c2)N=3)cc1OC (centres undefined),103%,108%,103%,107%,63.3%,58.1%,100%,78.1%,97.3%
